CHX counter – Cycloheximide Counterscreen for Small Molecule Inhibitors of Shiga Toxin | cell reporter, cycloheximide protein synthesis inhibition counterscreen | max response, % | 300,000 compounds, 12% hits | AID 2314, 2010; in the data active = max response mostly above about 13%, no sharp cut-off; inactive = mostly below about 14%; note: read at 38.3 µM for the half of the compounds with a filed dose; 0% is about no effect
Pf growth 48h – Primary qHTS for delayed death inhibitors of the malarial parasite plastid, 48 hour incubation; P. falciparum luciferase growth in erythrocytes, 48 h; Potency, µM (series often up to 28.7 µM), without a hit: at the highest dose activity change, negative = inhibition, most hits filed as inhibitors; 310,000 compounds, 5.9% hits; AID 504832, 2011; note: potency is the fitted concentration of half-maximal effect; % is set by controls: 0 for no effect and ±100 for the full control effect
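Firefly luciferase activity from engineered P. falciparum reports growth; inhibitors lower the luminescent signal. Cultures contained 2% hematocrit erythrocytes at 0.1% final parasitemia.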
LmPK inhibitor – qHTS Assay for Inhibitors of Leishmania Mexicana Pyruvate Kinase (LmPK) | Q27686 | purified LmPK, Kinase-Glo ATP luminescence, 1 h | Potency, µM (doses to about 57.5 µM), inactives show at the highest dose activity change, negative = inhibition, most hits filed as inhibitors | 290,000 compounds, 0.37% hits | AID 1721, 2009; note: potency is the fitted concentration of half-maximal effect; % is set by controls: 0 for no effect and ±100 for the full control effect
Target sequence (Q27686 whole entry, looked up): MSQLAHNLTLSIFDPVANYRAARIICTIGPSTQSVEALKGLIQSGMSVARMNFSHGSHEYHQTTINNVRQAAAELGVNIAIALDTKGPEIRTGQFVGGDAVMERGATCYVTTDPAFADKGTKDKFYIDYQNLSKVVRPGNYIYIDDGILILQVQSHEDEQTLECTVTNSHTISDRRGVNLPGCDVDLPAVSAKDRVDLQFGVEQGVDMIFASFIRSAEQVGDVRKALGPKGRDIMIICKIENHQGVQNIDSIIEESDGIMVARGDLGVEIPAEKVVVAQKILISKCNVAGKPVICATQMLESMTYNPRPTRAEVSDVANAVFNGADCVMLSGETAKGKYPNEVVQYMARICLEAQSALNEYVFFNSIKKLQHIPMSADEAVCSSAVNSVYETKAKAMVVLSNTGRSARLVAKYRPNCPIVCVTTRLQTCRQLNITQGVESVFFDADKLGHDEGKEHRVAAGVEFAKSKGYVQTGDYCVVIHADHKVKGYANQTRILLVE
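Kinase-Glo luminescence read after 1 h RT reaction of 0.1 nM LmPK with 0.5 mM PEP and 0.1 mM ADP. Activity scaled between uninhibited and enzyme-free controls.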
Pf growth 96h – Primary qHTS for delayed death inhibitors of the malarial parasite plastid, 96 hour incubation | P. falciparum luciferase reporter growth, 96 h | Potency, µM (titrated, usually from 28.7 µM), for inactives: at the highest dose activity change, negative = inhibition, most hits filed as inhibitors | 320,000 compounds, 6.9% hits | AID 504834, 2011; note: potency is the fitted concentration of half-maximal effect; % is set by controls: 0 for no effect and ±100 for the full control effect
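Delayed-death screen, second-generation endpoint: infected erythrocytes, 2% hematocrit, 0.05% parasitemia final; 96 hours at 37 C, 5% CO2; luciferase detection reagent; luminescence decrease equals reduced growth.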
Shiga inhibitor – A qHTS for Small Molecule Inhibitors of Shiga Toxin. Vero cells, Shiga toxin protein synthesis inhibition reporter. inhibition, % at 38.7 µM. 290,000 compounds, 9.2% hits. AID 2315, 2010; in the data active = inhibition mostly above about 28%, no sharp cut-off; inactive = mostly below about 43%; note: 0% is about no effect
Starred values were filed as active, the others as inactive; ? = inconclusive; / = no result given; [ ] = dose if it differs, or a comment. Rows were chosen to be rich in hits. Some 22% of all compounds tested hit in one or more screens of this group. Unless noted, calls come from the whole dose curve; as a rule, active = well fitted inhibition curve with a large enough effect; inconclusive = small, poorly fitted or top-dose-only effect, or another doubt; inactive = no such curve, though single readings can be large or run the other way.

SMILES	CHX counter	Pf growth 48h	LmPK inhibitor	Pf growth 96h	Shiga inhibitor
CC[C@@H](C)[C@@H](C(=O)N1CCN(C(=O)OC(C)(C)C)CC1)n1cc(CCCCNC(=O)OC(C)(C)C)nn1	2	?	9%	?	-6
COc1cc(OC)cc(C(=O)NCCS(=O)(=O)N2CCN(Cc3ccccc3)CC2)c1	/	2%	/	?	/
CN(Cc1ccccc1)C1(CNC(=O)CCC(F)(F)F)Cc2ccccc2C1	-1	28%	9%	15µM*	/
CCOc1ccc(-c2nnc(-c3ccncc3)o2)cc1	50*	291%	-10%	2.9µM*	126
CC(C)(C)NC(=O)CN(C(=O)CNS(=O)(=O)c1ccc(Cl)cc1)c1ccc2c(c1)OCCO2	9	-10%	6%	25%	27
Cc1c(NC(=O)c2cc(-c3ccc(Cl)cc3)on2)c(=O)n(-c2ccccc2)n1C	5	11%	1%	0%	-4
CC(CCc1ccc(O)cc1)NC1C2CC3CC(C2)CC1C3 (configuration not stated)	-1	13µM*	-7%	-86%	-10
CCCC(c1nnnn1C1CCCC1)N1CCN(C(=O)c2ccco2)CC1 (configuration not stated)	-2	12µM*	4%	?	-7
CCc1nc2ccc(C(=O)NCCc3ccco3)cc2nc1CC	45*	86%	4%	?	65*
CN1c2ccccc2Oc2nnc(Cl)cc21	-2	26%	0%	4%	-15
COC(=O)CN1C(c2ccc(Cl)cc2)=Nc2ccc(Cl)cc2C1c1ccccc1 (configuration not stated)	5	2.6µM*	0%	3.3µM*	12
CC(=O)Nc1c2c(nn1-c1ccccc1)CSC2	1	27%	-1%	31%	-4
Cc1ccc(-c2nc(SCC(=O)NCC3CCCO3)c(-c3ccccc3)[nH]2)cc1 (configuration not stated)	-6	-3%	0%	?	-6
COc1cccc(/C=N/Nc2nc3ccccc3[nH]2)c1O	52*	?	5%	2.3µM*	94*
O=C(/C=C/c1ccco1)c1ccc(NC(=O)C23CC4CC(CC(C4)C2)C3)cc1	8	?	2%	?	13
CC1=C(C(=O)Nc2cccc(C)c2C)C(c2cccs2)NC(=S)N1 (configuration not stated)	0	14%	7%	2%	-3
O=c1oc2ccccc2c(O)c1C=Nc1cccnc1	-7	-78%[1.15 µM]	-14%	0%	40
CC(=O)c1ccc(-c2ccc(C(=O)Nc3nc(C)c(C(C)=O)s3)o2)cc1	/	36%	/	-6%	/
O=C(/C=C/c1ccc(Cl)cc1Cl)NCc1ccncc1	30*	?	3%	12µM*	58
O=C(CNC(=O)c1cccc(Cl)c1)NCCCSc1ccccc1	/	2%	/	1%	/
COc1ccc(CNC(=O)Nc2ccc(C)cc2)cc1	24*	84%	-1%	6%	76*
CC(C)(C)c1ccc2c(c1)N(CC(=O)N1CCCC1)C(=O)CO2	0	12µM*	5%	-30%	-24
Cc1ccc(-c2oc3ccccc3c(=O)c2O)cc1	14*	3.7µM*	1%	35%	9
O=C(Cc1ccc([N+](=O)[O-])cc1)N1N=C(c2ccncc2)CC1(O)C(F)(F)F (configuration not stated)	6	-12%	1%	135%	-11
Cc1ccc(/C=N/n2cnc3sc4c(c3c2=O)CCCC4)o1	2	47%	7%	-2%	20
SMILES	CHX counter	Pf growth 48h	LmPK inhibitor	Pf growth 96h	Shiga inhibitor
CC(C)n1c(NCc2nc3ccccc3n2C)nc2ccccc21	1	?	0%	/	0
C#CCn1c(=O)c2c(nc(/C=C/c3cccc(OC)c3)n2C)n(CCCO)c1=O	-4	/	/	/	-4
COc1ccc(N=Nc2nc3cc(Br)c(Br)cc3n2C)c(OC)c1	34*	10µM*	22%	?	35*
Cc1c(C(=O)OCc2ccc(F)cc2)sc2nc3n(c(=O)c12)CCC3	/	9%	/	10%	/
Cc1c(C(=O)N2CCCCC2)c(S(=O)(=O)N(C)Cc2ccccc2)c(C)n1C	0	-23%	1%	?	-5
CC1CCC(C(C)C)C(OC(=O)CSc2n[nH]c(=O)[nH]c2=O)C1 (configuration not stated)	8	-10%	0%	13µM*	-14
CN(C)c1ccc(/C=N/NC(=O)CCc2nc3ccccc3[nH]2)cc1	3	55%	4%	71%	21
CC(C)NC(=O)C(=O)NNC(=O)CCc1ccccc1	-5	25%	4%	?	8
COc1ccc([N+](=O)[O-])cc1NS(=O)(=O)c1cc(C(=O)N2CCN(C)CC2)ccc1OC	/	-1%	/	10%	/
O=C(NC1CCCCCC1)c1ccc(N2CCCC2=O)cc1	21	168%	?	201%	74*
O=C(CN1CCCC1)Nc1nnc(-c2cccs2)s1	28*	11%	-5%	-84%	89*
OCCCCNCc1ccc(OCc2ccc(Cl)cc2Cl)cc1	-8	13µM*	0%	15µM*	-19
O=c1[nH]c2c(cc1CNCCN1CCOCC1)c(-c1cccc(F)c1)nn2-c1ccccc1	-1	2.1µM*	2%	-6%	20
O=C(NNC(=S)NC(=O)c1ccccc1[N+](=O)[O-])c1ccccc1Cl	1	-2%	-2%	0%	-2
O=C(CCN1C(=O)/C(=C\c2ccccc2Cl)SC1=S)N1CCN(c2ccccc2)CC1	2	36%	3%	?	-15
Clc1ccc(OCc2nc(-c3ccccn3)no2)c(Br)c1	42*	190%	-15%	39%	66*
Cc1cccc(N(C)S(=O)(=O)c2csc(C(N)=O)c2)c1	3	-11%	6%	0.66µM*	-12
COc1ccc(CCN2C(=O)c3[nH]nc(-c4ccccc4O)c3C2c2cccc(Cl)c2)cc1 (configuration not stated)	-3	3.3µM*	2%	1.9µM*	-2
CCC(C)N(C(=O)COC(=O)c1ccc(=O)n(Cc2ccccc2)n1)C1CCS(=O)(=O)C1 (configuration not stated)	/	45%	/	?	/
Cc1ccc(/C=C/c2nnc(-c3ccccc3)o2)cc1	23*	126%	-16%	44%	65
C#CC[N+]1(CC#Cc2ccccc2)CCCC1	-1	3.3µM*	-5%	49%	-4
Cc1cccc(-c2sc(Nc3ccccc3)n[n+]2-c2ccccc2)c1	/	?	/	-23%	/
CCCCOc1cc(C)nc(NCc2ccccc2)n1	14	13µM*	5%	?	8
CCOC(=O)C1CCN(C(=O)c2cc(C(C)(C)C)nn2Cc2ccccc2)CC1	-1	1.2µM*	0%	1.2µM*	-23

Screens deposited in PubChem BioAssay by National Center for Advancing Translational Sciences (NCATS).
